Test results reported in PubChem BioAssay.
A number with no mark means an inactive call. Active and inactive are the calls of the source.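 The calls were made as follows, unless noted: active = inhibition above 50%; inactive = the rest.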

Assay: antimalarial activity against Dd2 strain (AID 2302;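 active = growth inhibition above 50% at the single 2 µM test dose, taken to imply half-maximal potency below 2 µM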;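 also: 0% = DMSO untreated growth and 100% = chloroquine plus artemisinin killed control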)
Details: P. falciparum Dd2 in RBCs, LDH growth readout, 72 h; at 2 µM; stronger effect = higher value

Row | SMILES | growth inhibition
1 | CCCN(CCC)CC(O)COc1ccccc1C(=O)Nc1ccccc1 (stereo unspecified) | 95% (active)
2 | CCC(CC)CN1C(=O)C(c2ccccc2)(c2ccccc2)N=C1N | 81% (active)
3 | Fc1ccc2nc(-c3ccc(-c4ccc(CN5CCN(c6cnccn6)CC5)cc4)s3)[nH]c2c1 | 98% (active)
4 | Cc1[nH]c(C)c(-c2ccc(Cl)cc2Cl)c(=O)c1Br | 57% (active)
5 | CCCCCCCC1CC(CC(=O)Nc2ccnc3ccc(OC)cc23)CN1 (stereo unspecified) | 58% (active)
6 | CN1CCCN(Cc2ccc(-c3cccc(NC(=O)c4cccc(F)c4)c3)cc2)CC1 | 12%
7 | COc1ccc2c(=O)c(I)c(C)[nH]c2c1 | 96% (active)
8 | CCN(CCCN1CCCCC1)c1cc(C)nc(Nc2ccc(Oc3ccccc3)cc2)n1 | 99% (active)
9 | O=C(NC1CCCC1)c1ccc(N2CCC(NCc3cc4cc(Cl)ccc4[nH]3)CC2)cc1 | -10%
10 | Nc1ccc(Oc2ccc(Cc3cnc(N)nc3N)cc2)cc1 | 5%
11 | COc1ccc(CCn2c(=N)c(C(=O)NCc3cccnc3)cc3c(=O)n4ccccc4nc32)cc1 | 5%
12 | Cc1noc(C)c1-c1cccc(CNCc2cccc(-c3ccc(-c4nc5c(C)cccc5[nH]4)cc3)c2)c1 | 69% (active)
13 | Cc1sc2ncnc(Sc3nc4ccccc4[nH]3)c2c1C | 100% (active)
14 | Fc1cccc(COc2ccc(Nc3ncnc4sc(C#C[C@H]5CCCN5)cc34)cc2F)c1 | 17%
15 | COc1cc2c(cc1OC)CN(CCCCNC(=O)c1ccc(NC(=O)c3cc(Cl)cc(Cl)c3)cc1)CC2 | 75% (active)
16 | COc1ccc(NC(=O)[C@H](CC(C)C)Nc2ccnc(Nc3ccccc3)n2)cc1 | 32%
17 | c1ccc(Oc2ccc(Nc3nncc4ccccc34)cc2)cc1 | 82% (active)
18 | O=C(Nc1ccc2ccccc2c1)c1ccc(CN2CCC(Cc3ccccc3)CC2)cc1 | 10%
19 | Cc1ccc2[nH]c(-c3ccc(/C=C/C(=O)NC4CCN(Cc5ccccc5)CC4)cc3)nc2c1C | 92% (active)
20 | Cc1cc(C(=O)Nc2ccc(OCc3ccccc3)cc2)on1 | 89% (active)
21 | CCN(CC)CCNc1ccc(Nc2ccnc3cc4ccccc4cc23)cc1 | 99% (active)
22 | O=C(NCCCCCN1CCCN(C(=O)Nc2ccc(F)c(C(F)(F)F)c2)CC1)[C@@H]1C[C@H]1c1ccc(Cl)c(Cl)c1 | 1%
23 | Cc1cc(NN=Cc2ccccc2[N+](=O)[O-])c2ccccc2n1 | 100% (active)
24 | COc1cccc(CCc2cccc(CNC(C)=O)c2)c1 | -2%
25 | CC(C)[C@H]1CC[C@H](C)C[C@@H]1OC(=O)N[C@@H](Cc1ccc(O)cc1)C(=O)NC1CCN(Cc2ccc(OCCCN(C)C)cc2)C1 (stereo partly specified) | 64% (active)
26 | CCNc1cc(C(=O)N[C@@H](Cc2ccccc2)[C@H](O)CNC(C)(C)Cc2cccc(OC)c2)cc(N2CCCC2=O)c1 | 97% (active)

Assay: human hepatoma cell viability loss – ATP luminescence, cytotoxicity control for P. falciparum antimalarial project, primary screen (AID 2303);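 also: 0% = DMSO wells and 100% = digitonin-killed cells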
Details: HepG2 viability, 24-48 h, at 10 µM, stronger effect = higher value

Row | SMILES | inhibition
27 | CCC(Nc1noc(-c2c(-c3ccccc3)noc2C)n1)c1ccccc1 (stereo unspecified) | 4%
28 | C=CCN1Cc2c(O)cccc2C(c2ccc(O)c(O)c2)C1 (stereo unspecified) | -5%
29 | Cc1cc(=O)c(-c2cccc(Oc3ccc(Cl)cc3)c2)c(C)[nH]1 | -2%
30 | COc1ccc2c(NN=CC=Cc3ccccc3)ccnc2c1 | 9%
31 | CCNc1cc(C(=O)N[C@@H](Cc2ccccc2)[C@H](O)CN[C@@H]2CCc3ccccc32)cc(N2CCCC2=O)c1 | -5%
32 | CC(C)(C)Oc1ccc(C[C@@H]2NC3(C(=O)N(Cc4ccc(Cl)c(Cl)c4)c4ccccc43)C3C(=O)N(c4ccc(Br)cc4)C(=O)C32)cc1 (stereo partly specified) | 1%
33 | CN(C)Cc1ccc(-c2cc3c(-c4ccc(CN(C)C)cc4)ccnc3[nH]2)cc1 | 86% (active)
34 | CNC(=O)c1c(NC(=O)c2cccs2)sc2c1CCCC2 | 2%
35 | COc1ccccc1-c1nc2nc(N)nc(N)c2nc1-c1ccccc1OC | 27%
36 | Cc1ccc(Cn2ncc(N3C[C@@H](C)N[C@@H](C)C3)c(Cl)c2=O)cc1NC(=O)Nc1ccc(-c2ccccc2)cc1 | 51% (active)
37 | COc1ccc(-c2c3c(=O)n(C)c(=O)n(C)c3c3nnc4ccccc4n23)cc1 | -7%
38 | CCCCNCC(O)COc1ccccc1-c1ccc(N/N=C/c2cccc3ccccc23)nn1 (stereo unspecified) | 38%
39 | O=C(NCc1ccc(Cl)cc1)c1ccc(CN2CCCN(Cc3cccc(O)c3)CC2)cc1 | 25%
40 | N#Cc1cccc(C(O)CN(Cc2ccccc2)Cc2ccccc2)c1 (stereo unspecified) | 12%
41 | CCCN(CCC)CC(O)COc1ccccc1C(=O)Nc1ccccc1 (stereo unspecified) | 6%
42 | CCC(CC)CN1C(=O)C(c2ccccc2)(c2ccccc2)N=C1N | 14%
43 | Fc1ccc2nc(-c3ccc(-c4ccc(CN5CCN(c6cnccn6)CC5)cc4)s3)[nH]c2c1 | 45%
44 | Cc1[nH]c(C)c(-c2ccc(Cl)cc2Cl)c(=O)c1Br | 3%
45 | CCCCCCCC1CC(CC(=O)Nc2ccnc3ccc(OC)cc23)CN1 (stereo unspecified) | 22%
46 | CN1CCCN(Cc2ccc(-c3cccc(NC(=O)c4cccc(F)c4)c3)cc2)CC1 | 28%

Row | SMILES | inhibition
47 | COc1ccc2c(=O)c(I)c(C)[nH]c2c1 | 27%
48 | CCN(CCCN1CCCCC1)c1cc(C)nc(Nc2ccc(Oc3ccccc3)cc2)n1 | 50% (active)
49 | O=C(NC1CCCC1)c1ccc(N2CCC(NCc3cc4cc(Cl)ccc4[nH]3)CC2)cc1 | 21%
50 | Nc1ccc(Oc2ccc(Cc3cnc(N)nc3N)cc2)cc1 | 10%
51 | COc1ccc(CCn2c(=N)c(C(=O)NCc3cccnc3)cc3c(=O)n4ccccc4nc32)cc1 | 16%
52 | Cc1noc(C)c1-c1cccc(CNCc2cccc(-c3ccc(-c4nc5c(C)cccc5[nH]4)cc3)c2)c1 | 24%
53 | Cc1sc2ncnc(Sc3nc4ccccc4[nH]3)c2c1C | 14%
54 | Fc1cccc(COc2ccc(Nc3ncnc4sc(C#C[C@H]5CCCN5)cc34)cc2F)c1 | 13%
55 | COc1cc2c(cc1OC)CN(CCCCNC(=O)c1ccc(NC(=O)c3cc(Cl)cc(Cl)c3)cc1)CC2 | 19%
56 | COc1ccc(NC(=O)[C@H](CC(C)C)Nc2ccnc(Nc3ccccc3)n2)cc1 | -7%
57 | c1ccc(Oc2ccc(Nc3nncc4ccccc34)cc2)cc1 | 20%
58 | O=C(Nc1ccc2ccccc2c1)c1ccc(CN2CCC(Cc3ccccc3)CC2)cc1 | 38%
59 | Cc1ccc2[nH]c(-c3ccc(/C=C/C(=O)NC4CCN(Cc5ccccc5)CC4)cc3)nc2c1C | 22%
60 | Cc1cc(C(=O)Nc2ccc(OCc3ccccc3)cc2)on1 | 1%
61 | CCN(CC)CCNc1ccc(Nc2ccnc3cc4ccccc4cc23)cc1 | 36%
62 | O=C(NCCCCCN1CCCN(C(=O)Nc2ccc(F)c(C(F)(F)F)c2)CC1)[C@@H]1C[C@H]1c1ccc(Cl)c(Cl)c1 | 61% (active)
63 | Cc1cc(NN=Cc2ccccc2[N+](=O)[O-])c2ccccc2n1 | 10%
64 | COc1cccc(CCc2cccc(CNC(C)=O)c2)c1 | 2%
65 | CC(C)[C@H]1CC[C@H](C)C[C@@H]1OC(=O)N[C@@H](Cc1ccc(O)cc1)C(=O)NC1CCN(Cc2ccc(OCCCN(C)C)cc2)C1 (stereo partly specified) | 27%
66 | CCNc1cc(C(=O)N[C@@H](Cc2ccccc2)[C@H](O)CNC(C)(C)Cc2cccc(OC)c2)cc(N2CCCC2=O)c1 | 7%
